Compound activity from PubChem.
In the library only some 4.8% were active in any assay of this set; here they are far more common.
DAX1 inh-1: DAX1 (NR0B1) inhibitors on StAR promoter, primary screen, cell-based, luminescence, SF-1 (NR5A1), full-length DAX-1; HEK293T StAR-luciferase reporter, SF-1/DAX-1 repression relief; inhibition, % at 6.8 µM; 370,000 tested, 1.1% active; AID 652010, 2013;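 active = inhibition above the mean over all tested compounds plus 3 SD, cut at about 3.6% in these data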;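 note: 0% = DAX-1 cells with DMSO and 100% = cells lacking DAX-1 with DMSO; higher inhibition means more luminescence from relief of DAX-1 repression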
ssDAF12 agonist: S. stercoralis DAF-12 nuclear receptor activators, primary screen, cell-based, luminescence, HEK293, GRIP1 co-expression, lit1-tk-luc | 370,000 tested, 1% active | Nuclear hormone receptor DAF-12 (Strongyloides stercoralis) | HEK293 ssDAF-12/GRIP1 lit1-tk-luc reporter; % of 3 µM dafachronic acid response | activation, % at 6.8 µM;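 active = activation above the mean over all tested compounds plus 3 SD, cut at about 0.9% in these data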;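 note: 0% = DMSO-only wells and 100% = 3 µM delta7-dafachronic acid wells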
SMARCA2 activ: SMARCA2 (BRM) function activators, primary screen, cell-based, luminescence, high throughput; MG213 cells, MMTV-luciferase reporter, dexamethasone, overnight; activation, % at 9.1 µM; 370,000 tested, 1% active; AID 652017, 2013; in the data active = activation above about 7.8%;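 note: 0% = vehicle wells and 100% = reference activator wells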
hgDAF12 agonist: H. glycines DAF-12 receptor agonists, primary screen, cell-based, luminescence, HEK293, GAL4 fusion, UAS-luciferase | HEK293 GAL4-hgDAF12 UAS-luciferase reporter, agonist luminescence; normalized to butyrate control | activation, % at 6.8 µM | 370,000 tested, 1.8% active;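 active = activation above a cutoff set at the mean of all screened compounds plus 3 SD, cut at about 10% in these data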;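 note: 0% = DMSO wells and 100% = sodium butyrate wells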
hcDAF12 agonist: H. contortus DAF-12 nuclear receptor activators, primary screen, cell-based, luminescence, HEK293, lit1-tk-luc reporter. HEK293 hcDAF-12 lit1-tk-luc reporter; 0% DMSO, 100% Δ7-dafachronic acid. activation, % at 6.8 µM. 370,000 tested, 1.4% active;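 active = activation above the mean of all tested compounds plus 3 SD, cut at about 5.5% in these data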;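 note: 100% = response to 3 µM Δ7-dafachronic acid high control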
DAX1 inh-2: DAX1 (NR0B1) inhibitors, primary screen, cell-based, HEK293, Gal4-DAX1, luciferase luminescence; Nuclear receptor subfamily 0 group B member 1 (Homo sapiens), P51843; HEK293 Gal4-DAX1 luciferase reporter; inhibition, % at 6.75 µM; 340,000 tested, 0.99% active;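 active = inhibition above the mean over all tested compounds plus 3 SD, cut at about 4.2% in these data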;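 note: 0% = DAX1-transfected cells with DMSO and 100% = empty-vector control cells with DMSO; inhibition shows as a rise in luminescence from relieved DAX1 repression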
Target sequence (P51843 207-470 limits assumed): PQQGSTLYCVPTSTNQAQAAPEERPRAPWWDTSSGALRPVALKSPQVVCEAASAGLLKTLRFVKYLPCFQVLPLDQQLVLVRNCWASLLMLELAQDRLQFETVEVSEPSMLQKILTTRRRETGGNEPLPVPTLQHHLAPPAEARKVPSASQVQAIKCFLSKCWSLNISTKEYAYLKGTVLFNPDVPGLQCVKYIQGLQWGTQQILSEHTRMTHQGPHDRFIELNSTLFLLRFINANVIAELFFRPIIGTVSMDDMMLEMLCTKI
An asterisk follows results filed as active; x = no result shown.

SMILES	DAX1 inh-1	ssDAF12 agonist	SMARCA2 activ	hgDAF12 agonist	hcDAF12 agonist	DAX1 inh-2
COc1cccc(CNc2nc3cc(-c4ccc(F)cc4)sc3c(=O)n2C)c1OC	-5	-2	-7	-1	-3	x
Cc1ccc2c(CN3CC(C)CC(C)C3)cc(=O)oc2c1 (centres undefined)	0	-1	-3	-2	0	0
Cc1cc(C(=O)COC(=O)c2ccc3c(c2)OCO3)c(C)n1Cc1cccs1	1	-1	0	5	-1	1
Cc1ccc(C(=O)N2CCc3ccccc32)cc1	1	0	4	9	5	1
O=C(Nc1cccc(C(F)(F)F)c1)c1cc(Br)cc2c1OCC2	0	-1	-1	4	5	1
O=C(CN1CCOCC1)NNC(=S)Nc1ccccc1	0	-2	-3	0	-1	6.1*
COc1ccc(CCNC(=O)CCc2ccccc2)cc1OC	0	-2	1	-3	0	x
COc1cccc(N2C(C(C)=O)=NN(c3ccccc3)C2c2ccc(N3CCOCC3)cc2)c1 (centres undefined)	1	1	0	11*	1	1
Cc1ccccc1Cn1ccc(NC(=O)c2onc(C)c2Cl)n1	2	-1	7.8*	3	2	0
Cc1ccc(NC(=O)N2CCC(NC(=O)c3ccco3)CC2)cc1	0	-1	1	-1	-1	0
CCOC(=O)[C@]12CCCC=C1N(Cc1ccccc1)C(=O)[C@H](CC(=O)NCCc1ccccc1OC)C2	2	1	-4	-2	-2	x
Cc1ccccc1C(=O)NC(CC(C)C)C(=O)Nc1cccc(S(=O)(=O)N(C)C)c1 (centres undefined)	1	0	-3	3	-1	-2
CCC(=O)N1N=C(c2ccc(Cl)cc2)CC1c1ccco1 (centres undefined)	0	-2	-2	1	-1	5.8*
CC(=O)c1cc2c(cc1NC(=O)CN1CCOCC1)OCO2	-1	-1	-2	-1	-1	0
CCOc1ccc(N(C(=O)CNC(=O)c2ccco2)C(C(=O)NC2CCCC2)c2cccnc2)cc1 (centres undefined)	1	-1	1	4	1	5.9*
Cc1ccc(-c2cc3c(N=O)c4ccccc4c-3n[nH]2)cc1	-2	-3	-6	-17	-5	-6
CC(=O)NCc1ccc(C(=O)CN2C(=O)NC3(CCCCC3C)C2=O)s1 (centres undefined)	0	-1	1	12*	1	0
O=C(Nc1nc(-c2ccccc2)c(C(=O)c2ccccc2)s1)c1ccc(S(=O)(=O)N2CCCCC2)cc1	0	0	0	2	6.5*	-1
O=C(O)c1cccc(N/N=C/c2cccnc2)c1	2	2.3*	3	6	2	-3
CCOC(=O)C1=C(C)NC(=O)C(C(N)=O)C12CCCCC2 (centres undefined)	-1	-1	1	1	-1	0
C=C(C)Cn1c(SCC)nc2ccccc2c1=O	0	-1	2	1	0	-1
Cc1ccc(C(NC(=O)C2CCCCC2)c2c(O)ccc3ccccc23)cc1 (centres undefined)	0	-1	-5	-2	-1	-1
Cc1ccc(C[n+]2cccc(-c3ccccc3)c2)c(C)c1	-3	-2	-7	-5	-3	-3
CC(NC(=O)c1ccccc1NS(=O)(=O)c1ccc(CCC(=O)O)cc1)c1ccccc1 (centres undefined)	1	-2	-2	0	1	0
Cc1ccc2nc(CSc3nnc(-c4ccncc4)n3C)cc(=O)n2c1	0	-2	-2	0	1	0
SMILES	DAX1 inh-1	ssDAF12 agonist	SMARCA2 activ	hgDAF12 agonist	hcDAF12 agonist	DAX1 inh-2
Cc1ccc(NC(=O)CCCc2ccccc2)nc1	3.8*	-1	5	8	2	1
CCn1c(C)nc2cc(NC(=O)Nc3cccc(C(C)=O)c3)ccc21	0	0	4	12*	1	1
COc1ccc(CN(C(=O)c2ccco2)c2ccccc2)cc1	0	-1	1	0	5.9*	0
O=C(Nc1ccc(N2C(=O)[C@@H]3[C@H](C2=O)[C@@H]2C=C[C@H]3C2)c(Cl)c1)c1ccccn1	x	0	x	12*	4	x
CCOC(=O)N(Cc1ccccc1)Cc1ccc(C(=O)N[C@@H](Cc2ccccc2)C(=O)O)cc1	0	-2	0	2	-1	6.5*
O=C(COc1ccc([N+](=O)[O-])cc1)NNC(=O)c1cccnc1	0	-1	-1	-1	-2	0
COc1ccc(NC(=O)CSc2nnc(N)n2CC(=O)Nc2ccc(OC)cc2)cc1	0	-1	1	1	0	0
O=C(Oc1ccc(Br)cc1C(=S)N1CCCCC1)c1cc([N+](=O)[O-])cc([N+](=O)[O-])c1	x	x	x	x	x	0
Cc1ccc(NC(=O)Nc2ccc3c(c2)nnn3C)cc1C	1	-1	1	2	1	5.3*
CSc1nnc(-c2ccccc2SC)o1	1	-2	2	-1	-2	0
O=C(O)COc1ccc(Br)cc1/C=N\Nc1ccccn1	x	x	x	x	x	4.7*
COc1ccc(C(=O)Nc2nc3cc(OC)c(OC)cc3c(=O)[nH]2)cc1	0	-1	1	1	-1	1
COc1ccccc1NC(=S)NNC(=O)c1ccccc1Br	2	1.3*	6	10	4	-1
O=C1c2ccccc2C(c2nnnn2-c2ccc3c(c2)OCCO3)N1CCc1ccccc1F (centres undefined)	4.4*	-1	1	-1	-1	x
CC(=O)N1N=C(c2cccc(NS(C)(=O)=O)c2)CC1c1cccs1 (centres undefined)	0	-1	7.9*	-4	-1	0
O=C(O)C(Cc1ccccc1)N1C(=O)c2cccc3cccc(c23)C1=O (centres undefined)	0	1.7*	0	1	4	-1
CC(=O)c1ccc(NC(=O)Nc2cccnc2)cc1	4.1*	0	5	5	1	0
O=C1CCC(C(=O)NCCN2C(=O)S/C(=C\c3cccnc3)C2=O)=NN1	0	1.2*	2	1	-1	0
O=C(CCN1C(=O)S/C(=C\C=C\c2ccccc2)C1=O)Nc1ccc(O)cc1	0	0	2	12*	0	2
COc1ccc(Cl)cc1C(=O)O/N=C(\N)c1ccc(Cl)cc1	1	-1	4	1	6.0*	3
